Records with an inconclusive call do not appear. Calls of active or inactive are those of the source. Calls follow the shape of the full dose curve.
molecular target: Vitamin D3 receptor (Homo sapiens) (UniProt P11473); experiment: qHTS assay for small molecule agonists of vitamin D receptor signaling (AID 588543); details: HEK293T VDR-UAS-bla, beta-lactamase ratio, 16 h; series mostly up to 76.8 µM; activation: at the top concentration;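 also: 0% = DMSO basal and 100% = reference agonist control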
Outline: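 β-lactamase reporter, VDR-UAS-bla HEK293T, agonist mode. Cells plated 5 h at 37 °C, compound titration 16 h at 37 °C, CCF4 dye 2 h RT, ratio 460/530 nm. Hill fit → EC50, efficacy vs 50 nM 1α,25-(OH)2D3.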

Vitamin D3 receptor (Homo sapiens), sequence (P11473 whole entry, looked up): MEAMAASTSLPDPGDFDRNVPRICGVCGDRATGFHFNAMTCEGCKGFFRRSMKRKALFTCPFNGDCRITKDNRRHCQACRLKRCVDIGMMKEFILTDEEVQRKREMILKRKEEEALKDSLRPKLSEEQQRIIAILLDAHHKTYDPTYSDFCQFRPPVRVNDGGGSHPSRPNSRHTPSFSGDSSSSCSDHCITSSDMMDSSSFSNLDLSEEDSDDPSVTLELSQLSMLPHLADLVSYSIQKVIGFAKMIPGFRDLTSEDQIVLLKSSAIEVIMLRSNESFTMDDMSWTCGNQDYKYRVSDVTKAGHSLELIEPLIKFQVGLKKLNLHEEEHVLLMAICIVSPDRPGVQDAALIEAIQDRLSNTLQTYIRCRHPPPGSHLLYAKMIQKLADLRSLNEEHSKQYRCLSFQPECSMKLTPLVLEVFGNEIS

Row | SMILES | activation | outcome
1 | C=CCN=C=S | -0.408% (inactive) | 
2 | C[C@]12CCC(=O)C[C@@H]1CC[C@@H]1[C@@H]2CC[C@]2(C)[C@@H](O)CC[C@@H]12 | -3.52% (inactive) | 
3 | O=C(O)c1cc[c]([Hg][Cl])cc1 | -4.69% (inactive) | 
4 | COC1=CC(=O)O[C@@H](/C=C/c2ccccc2)C1 | 1.25% (inactive) | 
5 | CCCSP(=O)(OCC)SCCC | -1.32% (inactive) | 
6 | O=C1C2CC=CCC2C(=O)N1SC(Cl)(Cl)Cl (stereo unspecified) | 8.23% (inactive) | 
7 | CC[C@H](C)[C@H]1O[C@]2(C=C[C@@H]1C)C[C@@H]1C[C@@H](C/C=C(\C)[C@@H](O[C@H]3C[C@H](OC)[C@@H](O[C@H]4C[C@H](OC)[C@@H](O)[C@H](C)O4)[C@H](C)O3)[C@@H](C)/C=C/C=C3\CO[C@@H]4[C@H](O)C(C)=C[C@@H](C(=O)O1)[C@]34O)O2 | 2.04% (inactive) | 
8 | O=[N+]([O-])c1ccc(F)c([N+](=O)[O-])c1 | 2.14% (inactive) | 
9 | CCOP(=O)(OCC)O/C(=C/Cl)c1ccc(Cl)cc1Cl |  | inactive
10 | CCOC(=O)c1ccccc1C(=O)OCC |  | inactive
11 | C[C@H]1CC[C@@H]2[C@@H](C)[C@H]3[C@H](C[C@H]4[C@@H]5CC=C6CC(O[C@@H]7O[C@H](CO)[C@H](O)[C@H](O[C@@H]8O[C@H](CO)[C@@H](O)[C@H](O)[C@H]8O)[C@H]7O[C@H]7O[C@@H](C)[C@H](O)[C@@H](O)[C@H]7O)CC[C@]6(C)[C@H]5CC[C@]34C)N2C1 (stereo partly specified) | 2.24% (inactive) | 

From PubChem BioAssay (NCATS)
